Our source for the growth inhibition values is PubChem BioAssay (NCI).

The panel holds about 79,000 compounds, 15% with a hit somewhere; the sample as a whole holds those more often. Values without a mark were called inactive. Activity calls are given as the source filed them. No stated cut-off is given here; in the data, active means growth inhibition above about 70%; inactive means the rest.

Assay [1] is described as follows: NCI Yeast Anticancer Drug Screen. Data for the rad50 strain (AID 155).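 Further: 0% = growth of vehicle-only cultures of the same strain.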 The note with it: S. cerevisiae rad50 strain growth inhibition; at 50.0 µM; hits give high values. The gist of the method: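 A DNA repair-deficient yeast mutant serves as the test organism; compound-induced growth inhibition is calculated against vehicle-treated cells.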
A short description of assay [2]: NCI Yeast Anticancer Drug Screen. Data for the mec2-1 strain (AID 157). Conditions: S. cerevisiae mec2-1 strain, at 50.0 µM, hits give high values. The gist of the method:
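Compounds were applied to mec2-1 yeast cells. Their growth was then compared with that of vehicle-treated cultures to give growth inhibition.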

A short description of assay [3]: NCI Yeast Anticancer Drug Screen. Data for the sgs1 mgt1 strain (AID 161).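 Further: 0% = growth of cultures given vehicle only.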 The note with it: S. cerevisiae sgs1 mgt1 strain, at 50.0 µM, hits give high values. The gist of the method:
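Compounds are added to genetically altered yeast, and growth is compared with cultures given vehicle alone to give percent inhibition.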

A short description of assay [4]: NCI Yeast Anticancer Drug Screen. Data for the cln2 rad14 strain (AID 165).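 Further: 0% = growth equal to vehicle treated cultures.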 Conditions: S. cerevisiae cln2 rad14 strain, at 50.0 µM, hits give high values. The gist of the method: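 Strain: cln2 rad14 yeast, altered in cell cycle control and DNA damage repair. Read-out: growth inhibition vs vehicle.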
Assay [5] can be described thus: NCI Yeast Anticancer Drug Screen. Data for the bub3 strain (AID 167). The note with it: S. cerevisiae bub3 mutant strain, at 50.0 µM, hits give high values. The gist of the method:
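Inhibition values come from growth of compound-treated mutant yeast normalised to vehicle-treated controls.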

The nature of assay [6]: NCI Yeast Anticancer Drug Screen. Data for the mlh1 rad18 strain (AID 175). Conditions: S. cerevisiae mlh1 rad18 strain growth inhibition; at 50.0 µM; hits give high values. The gist of the method: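 A repair-deficient yeast strain is exposed to test compound, and growth is scored relative to vehicle-treated controls.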

Take `COC(=O)/C(=N\N)C(C(=O)C(=O)Nc1nc(=S)[nH][nH]1)c1nc2ccc([N+](=O)[O-])cc2[nH]c1=O` (stereo unspecified): the growth inhibition is 2.3% in assay [1]; -7.65% in assay [2]; 10.1% in assay [3]; 11.7% in assay [4]; 29% in assay [5]; 22.6% in assay [6].

For `OC(c1cc(C(F)(F)F)nc2c(Cl)cc(Cl)cc12)C1CCCCN1` (stereo unspecified), the growth inhibition in assay [1] was 7.2%; in assay [2], -22.4%; in assay [3] it was -5%; in assay [4], -3.4%; in assay [5] it was 8.75%; in assay [6], 22.9%.

For the compound `CCC(CC)C1CC[N-]CC1.CCC(CC)C1CC[N-]CC1.CCC(CC)C1CC[N-]CC1.CCC(CC)C1CC[N-]CC1.N#C[S-].N#C[S-].[Co]`, the growth inhibition was 16.4% in assay [1]; 15.1% in assay [2]; 3.1% in assay [3]; 13.8% in assay [4]; 19.4% in assay [5]; 29.7% in assay [6].

With `CC(=O)N1Cc2c(cc(C)[nH]c2=O)C1=O`, the growth inhibition in assay [1] is 9%; in assay [2], 10.5%; in assay [3] it was 6.45%; in assay [4], 10.7%; in assay [5], 1.05%; in assay [6], 7.65%.

Regarding `COc1ccc(/C=C2\N=C(c3cc(OC)c(OC)c(OC)c3)OC2=O)cc1OC`, the growth inhibition in assay [1] is 7.1%; in assay [2], 10.9%; in assay [3], 8.5%; in assay [4], 29.9%; in assay [5], -1.85%; in assay [6], 25.1%.

For the compound `CC(=O)OC/C=C1/CC[C@H]2[C@@H]3CCC4=CC(=O)[C@H](C)C[C@]4(C)[C@H]3[C@@H](O)C[C@]12C`, the growth inhibition in assay [1] was -1.85%; in assay [2] it was -2%; in assay [3], 4.05%; in assay [4] it was 1.8%; in assay [5], -9.2%; in assay [6], -21.8%.

`Nc1ncc2[nH]c(I)nc2n1`: the growth inhibition was 16.9% in assay [1]; 19.9% in assay [2]; 0.65% in assay [3]; 0.7% in assay [4]; 40.2% in assay [5]; 26.4% in assay [6].

`COc1ccccc1NC(=O)NCCN1CCCC1`: the growth inhibition in assay [1] was -2.15%; in assay [2], 8.1%; in assay [3], 31.1%; in assay [4] it was -8.9%; in assay [5], 9.45%; in assay [6], 5.3%.

`Nc1ccccc1CO`: the growth inhibition is 3% in assay [1]; 2.4% in assay [2]; 2.25% in assay [3]; -0.05% in assay [4]; -4.65% in assay [5]; 7.1% in assay [6].

In the case of `CC(C)c1ccc(CN)cc1`, the growth inhibition in assay [1] was -23.4%; in assay [2], -39.2%; in assay [3] it was -29.8%; in assay [4], 6.5%; in assay [5], -36.8%; in assay [6], -17.5%.

For `CN1C/C(=C\c2ccco2)c2nc(N)nc(-c3ccco3)c2C1`, the growth inhibition in assay [1] is -6.15%; in assay [2], -3.35%; in assay [3], 8.9%; in assay [4], 35.5%; in assay [5] it was 6.85%; in assay [6], -4.15%.

In the case of `CN=C(N)N/N=C(\c1ccccc1)c1ccc(Cl)cc1`, the growth inhibition was 43.4% in assay [1]; 11.6% in assay [2]; 43.1% in assay [3]; 3.55% in assay [4]; 34.6% in assay [5]; 72.9% (active) in assay [6].

As to `CCCCCCC(=O)N1CC(C)OC(C)C1` (stereo unspecified), the growth inhibition in assay [1] was 0.6%; in assay [2] it was -6.4%; in assay [3], 2.4%; in assay [4], 0.1%; in assay [5], -14.7%; in assay [6] it was 4.8%.

`S=C1CC(c2ccccc2)Sc2cc(Cl)ccc2N1` (stereo unspecified): the growth inhibition in assay [1] was -15.5%; in assay [2] it was -4.35%; in assay [3] it was 4.9%; in assay [4] it was 15.6%; in assay [5], -2.45%; in assay [6], -2.95%.

Turning to `C=C(C)c1ccc(B2Nc3ccccc3N2)cc1`, the growth inhibition was 53.6% in assay [1]; 30.2% in assay [2]; 45.6% in assay [3]; 18.8% in assay [4]; 40.8% in assay [5]; 58.5% in assay [6].

As to `C=CCNC(=S)N(C)Cc1ccccc1Cl`, the growth inhibition is -7.2% in assay [1]; 35.5% in assay [2]; 34.8% in assay [3]; -25.9% in assay [4]; 36.4% in assay [5]; 33.6% in assay [6].

Consider `Nc1cccc2ccc(S(=O)(=O)O)cc12`, for which the growth inhibition is -3.05% in assay [1]; -9% in assay [2]; -24.4% in assay [3]; -13.8% in assay [4]; -9.9% in assay [5]; 8.85% in assay [6].

Turning to `CC(=O)NNc1nc(C)c(C(/C=C/c2ccccc2O)=N/NC(=O)c2ccncc2)s1`, the growth inhibition in assay [1] was 6.9%; in assay [2], 5.5%; in assay [3] it was 16.1%; in assay [4], 26.6%; in assay [5], 17.5%; in assay [6], 22.2%.

For the compound `N#Cc1c(N2CCCC2)ncn(Cc2ccccc2)c1=O`, the growth inhibition was 0.7% in assay [1]; 12.8% in assay [2]; 0.2% in assay [3]; -30.8% in assay [4]; 7.15% in assay [5]; 4.7% in assay [6].

Regarding `CCOC(=O)c1sc2nc(-c3ccccc3)nn2c1CBr`, the growth inhibition is 17.1% in assay [1]; 3.95% in assay [2]; 11.9% in assay [3]; 24.1% in assay [4]; 18.6% in assay [5]; 49.4% in assay [6].

As for `COC(=O)CC1(C(=O)OC)Nc2ccccc2C(=O)O1` (stereo unspecified), the growth inhibition in assay [1] is 2.65%; in assay [2], 21.7%; in assay [3], 18.8%; in assay [4], -11.1%; in assay [5], -11.1%; in assay [6] it was 2.9%.
